Experiments:
Experiment in all cases: log2 ratio of Biotin-Ahx-Ub-VS probe labelling (fragment/DMSO); higher = less target engagement (more negative = stronger competition), active = hit call of the paper (q ≤ 0.05, log2 ratio ≤ -1)
Conditions in all cases: compound concentration: 200 uM; treatment time: 3 h
USP34 = USP34 (UniProt Q70CQ2)
In short: (§1)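 HEK293T lysate, 495 µg per sample in Tris/CHAPS/IGEPAL buffer with protease inhibitors, was treated in triplicate with fragment at 200 µM or vehicle for 3 h and then with Biotin-Ahx-Ub-VS at 0.5 µM final for 1 h. Labelled DUBs were NeutrAvidin-enriched, digested with LysC and trypsin, and run by diaPASEF LC-MS/MS. Spectronaut label-free quantities were global-median-normalised, and values are average log2 fragment/vehicle ratios by unpaired t-test on proteins with ≥2 unique peptides.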

USP36 = target: T1, USP36 (UniProt Q9P275)
T1 sequence (whole entry): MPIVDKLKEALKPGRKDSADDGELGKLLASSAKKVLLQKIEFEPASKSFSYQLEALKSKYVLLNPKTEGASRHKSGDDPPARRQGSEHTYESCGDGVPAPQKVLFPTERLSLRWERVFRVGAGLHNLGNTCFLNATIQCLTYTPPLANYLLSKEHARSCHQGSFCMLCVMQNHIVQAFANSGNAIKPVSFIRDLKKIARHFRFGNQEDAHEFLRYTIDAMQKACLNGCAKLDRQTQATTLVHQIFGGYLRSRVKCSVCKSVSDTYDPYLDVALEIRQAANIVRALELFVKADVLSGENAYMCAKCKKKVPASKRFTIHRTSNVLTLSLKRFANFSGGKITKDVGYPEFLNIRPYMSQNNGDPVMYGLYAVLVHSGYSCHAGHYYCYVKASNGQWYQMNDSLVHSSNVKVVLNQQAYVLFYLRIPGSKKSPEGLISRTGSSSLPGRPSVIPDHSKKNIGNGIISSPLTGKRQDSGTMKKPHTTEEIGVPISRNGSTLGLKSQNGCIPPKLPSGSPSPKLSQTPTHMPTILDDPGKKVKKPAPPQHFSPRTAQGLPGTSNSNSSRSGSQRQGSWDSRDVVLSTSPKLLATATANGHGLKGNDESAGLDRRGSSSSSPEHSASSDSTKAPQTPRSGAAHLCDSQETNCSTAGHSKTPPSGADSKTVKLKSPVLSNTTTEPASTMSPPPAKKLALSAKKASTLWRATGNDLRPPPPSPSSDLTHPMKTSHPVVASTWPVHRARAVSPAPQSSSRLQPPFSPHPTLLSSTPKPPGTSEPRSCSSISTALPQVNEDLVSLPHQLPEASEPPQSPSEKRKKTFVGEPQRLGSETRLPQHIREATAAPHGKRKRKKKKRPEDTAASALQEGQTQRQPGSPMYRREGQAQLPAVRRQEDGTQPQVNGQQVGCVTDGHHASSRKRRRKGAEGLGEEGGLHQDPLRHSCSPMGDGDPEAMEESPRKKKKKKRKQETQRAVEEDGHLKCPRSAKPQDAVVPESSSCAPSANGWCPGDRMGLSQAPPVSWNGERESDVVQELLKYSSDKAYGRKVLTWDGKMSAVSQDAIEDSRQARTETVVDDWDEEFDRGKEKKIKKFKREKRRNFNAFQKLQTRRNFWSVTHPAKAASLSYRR
In short: as §1

USP38 = target: T2, USP38 (UniProt Q8NB14)
T2 sequence (whole entry): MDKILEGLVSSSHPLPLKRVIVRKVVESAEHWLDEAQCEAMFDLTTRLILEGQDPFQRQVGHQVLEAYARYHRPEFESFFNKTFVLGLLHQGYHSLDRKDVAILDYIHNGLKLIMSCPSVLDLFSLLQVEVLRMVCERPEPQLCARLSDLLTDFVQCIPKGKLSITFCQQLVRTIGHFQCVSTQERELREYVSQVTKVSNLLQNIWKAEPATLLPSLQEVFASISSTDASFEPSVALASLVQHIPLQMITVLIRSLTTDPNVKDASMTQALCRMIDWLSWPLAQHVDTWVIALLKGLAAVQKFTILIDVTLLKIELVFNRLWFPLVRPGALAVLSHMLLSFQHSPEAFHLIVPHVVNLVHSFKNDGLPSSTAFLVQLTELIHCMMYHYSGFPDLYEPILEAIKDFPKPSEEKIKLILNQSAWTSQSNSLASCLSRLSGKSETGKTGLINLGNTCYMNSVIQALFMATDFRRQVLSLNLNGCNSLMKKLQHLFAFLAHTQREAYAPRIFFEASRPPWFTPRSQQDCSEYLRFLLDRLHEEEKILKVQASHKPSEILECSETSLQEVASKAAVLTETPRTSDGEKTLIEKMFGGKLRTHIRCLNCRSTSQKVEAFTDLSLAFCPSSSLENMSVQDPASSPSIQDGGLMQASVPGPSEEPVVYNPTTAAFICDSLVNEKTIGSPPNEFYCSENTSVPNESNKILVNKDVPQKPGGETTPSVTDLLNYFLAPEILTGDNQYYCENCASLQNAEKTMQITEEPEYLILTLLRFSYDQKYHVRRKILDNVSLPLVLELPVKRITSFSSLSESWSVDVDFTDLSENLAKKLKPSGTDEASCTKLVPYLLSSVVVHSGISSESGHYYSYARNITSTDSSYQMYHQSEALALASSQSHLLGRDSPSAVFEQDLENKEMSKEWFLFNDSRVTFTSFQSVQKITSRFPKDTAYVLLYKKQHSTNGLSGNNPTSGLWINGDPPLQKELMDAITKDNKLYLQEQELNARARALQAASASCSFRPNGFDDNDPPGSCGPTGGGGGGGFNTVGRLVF
In short: as §1

USP39 = target: T3, USP39 (UniProt Q53GS9)
T3 sequence (whole entry): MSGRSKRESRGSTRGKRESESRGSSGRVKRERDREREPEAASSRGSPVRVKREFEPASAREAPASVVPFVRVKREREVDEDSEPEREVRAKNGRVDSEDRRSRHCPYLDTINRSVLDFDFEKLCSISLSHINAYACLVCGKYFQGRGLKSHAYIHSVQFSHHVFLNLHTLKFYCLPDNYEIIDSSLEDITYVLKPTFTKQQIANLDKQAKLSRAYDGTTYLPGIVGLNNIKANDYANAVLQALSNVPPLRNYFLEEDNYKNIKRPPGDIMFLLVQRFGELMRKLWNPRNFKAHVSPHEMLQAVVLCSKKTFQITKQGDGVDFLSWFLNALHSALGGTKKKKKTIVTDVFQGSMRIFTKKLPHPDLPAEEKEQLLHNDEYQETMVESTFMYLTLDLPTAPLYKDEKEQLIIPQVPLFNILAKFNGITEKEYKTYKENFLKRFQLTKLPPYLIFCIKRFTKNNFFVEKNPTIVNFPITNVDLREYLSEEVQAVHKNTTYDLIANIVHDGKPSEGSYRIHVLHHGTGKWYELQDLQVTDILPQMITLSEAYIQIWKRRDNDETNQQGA
In short: as §1

USP4 = target: T4, USP4 (UniProt Q13107)
T4 sequence (whole entry): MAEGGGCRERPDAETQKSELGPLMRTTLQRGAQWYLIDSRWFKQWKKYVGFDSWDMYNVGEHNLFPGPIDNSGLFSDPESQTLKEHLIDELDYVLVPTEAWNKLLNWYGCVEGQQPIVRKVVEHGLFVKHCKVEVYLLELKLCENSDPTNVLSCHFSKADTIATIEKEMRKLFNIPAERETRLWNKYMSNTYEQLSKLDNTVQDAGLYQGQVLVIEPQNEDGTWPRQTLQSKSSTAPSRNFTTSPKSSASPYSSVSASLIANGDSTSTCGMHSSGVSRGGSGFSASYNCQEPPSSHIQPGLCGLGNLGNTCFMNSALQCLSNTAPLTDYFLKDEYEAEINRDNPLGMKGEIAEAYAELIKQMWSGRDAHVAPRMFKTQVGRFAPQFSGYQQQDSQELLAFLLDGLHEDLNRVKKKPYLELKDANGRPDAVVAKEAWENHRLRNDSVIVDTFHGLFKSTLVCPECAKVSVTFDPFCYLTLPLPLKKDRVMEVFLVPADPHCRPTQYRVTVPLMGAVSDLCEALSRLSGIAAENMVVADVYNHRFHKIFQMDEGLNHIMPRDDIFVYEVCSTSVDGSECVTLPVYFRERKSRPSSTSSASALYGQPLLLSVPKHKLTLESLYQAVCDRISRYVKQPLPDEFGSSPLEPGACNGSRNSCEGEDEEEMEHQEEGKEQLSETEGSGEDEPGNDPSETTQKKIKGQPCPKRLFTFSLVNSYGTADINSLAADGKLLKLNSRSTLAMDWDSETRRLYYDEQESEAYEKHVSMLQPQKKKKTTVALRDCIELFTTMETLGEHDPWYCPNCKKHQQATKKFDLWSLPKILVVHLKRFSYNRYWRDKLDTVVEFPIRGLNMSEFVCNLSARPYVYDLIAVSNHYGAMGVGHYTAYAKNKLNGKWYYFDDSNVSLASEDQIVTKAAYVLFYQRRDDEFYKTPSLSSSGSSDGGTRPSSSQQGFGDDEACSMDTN
In short: as §1

Measured: log2 ratio of Biotin-Ahx-Ub-VS probe labelling

Sequence of USP34 (Q70CQ2 whole entry, the tested form may be a part): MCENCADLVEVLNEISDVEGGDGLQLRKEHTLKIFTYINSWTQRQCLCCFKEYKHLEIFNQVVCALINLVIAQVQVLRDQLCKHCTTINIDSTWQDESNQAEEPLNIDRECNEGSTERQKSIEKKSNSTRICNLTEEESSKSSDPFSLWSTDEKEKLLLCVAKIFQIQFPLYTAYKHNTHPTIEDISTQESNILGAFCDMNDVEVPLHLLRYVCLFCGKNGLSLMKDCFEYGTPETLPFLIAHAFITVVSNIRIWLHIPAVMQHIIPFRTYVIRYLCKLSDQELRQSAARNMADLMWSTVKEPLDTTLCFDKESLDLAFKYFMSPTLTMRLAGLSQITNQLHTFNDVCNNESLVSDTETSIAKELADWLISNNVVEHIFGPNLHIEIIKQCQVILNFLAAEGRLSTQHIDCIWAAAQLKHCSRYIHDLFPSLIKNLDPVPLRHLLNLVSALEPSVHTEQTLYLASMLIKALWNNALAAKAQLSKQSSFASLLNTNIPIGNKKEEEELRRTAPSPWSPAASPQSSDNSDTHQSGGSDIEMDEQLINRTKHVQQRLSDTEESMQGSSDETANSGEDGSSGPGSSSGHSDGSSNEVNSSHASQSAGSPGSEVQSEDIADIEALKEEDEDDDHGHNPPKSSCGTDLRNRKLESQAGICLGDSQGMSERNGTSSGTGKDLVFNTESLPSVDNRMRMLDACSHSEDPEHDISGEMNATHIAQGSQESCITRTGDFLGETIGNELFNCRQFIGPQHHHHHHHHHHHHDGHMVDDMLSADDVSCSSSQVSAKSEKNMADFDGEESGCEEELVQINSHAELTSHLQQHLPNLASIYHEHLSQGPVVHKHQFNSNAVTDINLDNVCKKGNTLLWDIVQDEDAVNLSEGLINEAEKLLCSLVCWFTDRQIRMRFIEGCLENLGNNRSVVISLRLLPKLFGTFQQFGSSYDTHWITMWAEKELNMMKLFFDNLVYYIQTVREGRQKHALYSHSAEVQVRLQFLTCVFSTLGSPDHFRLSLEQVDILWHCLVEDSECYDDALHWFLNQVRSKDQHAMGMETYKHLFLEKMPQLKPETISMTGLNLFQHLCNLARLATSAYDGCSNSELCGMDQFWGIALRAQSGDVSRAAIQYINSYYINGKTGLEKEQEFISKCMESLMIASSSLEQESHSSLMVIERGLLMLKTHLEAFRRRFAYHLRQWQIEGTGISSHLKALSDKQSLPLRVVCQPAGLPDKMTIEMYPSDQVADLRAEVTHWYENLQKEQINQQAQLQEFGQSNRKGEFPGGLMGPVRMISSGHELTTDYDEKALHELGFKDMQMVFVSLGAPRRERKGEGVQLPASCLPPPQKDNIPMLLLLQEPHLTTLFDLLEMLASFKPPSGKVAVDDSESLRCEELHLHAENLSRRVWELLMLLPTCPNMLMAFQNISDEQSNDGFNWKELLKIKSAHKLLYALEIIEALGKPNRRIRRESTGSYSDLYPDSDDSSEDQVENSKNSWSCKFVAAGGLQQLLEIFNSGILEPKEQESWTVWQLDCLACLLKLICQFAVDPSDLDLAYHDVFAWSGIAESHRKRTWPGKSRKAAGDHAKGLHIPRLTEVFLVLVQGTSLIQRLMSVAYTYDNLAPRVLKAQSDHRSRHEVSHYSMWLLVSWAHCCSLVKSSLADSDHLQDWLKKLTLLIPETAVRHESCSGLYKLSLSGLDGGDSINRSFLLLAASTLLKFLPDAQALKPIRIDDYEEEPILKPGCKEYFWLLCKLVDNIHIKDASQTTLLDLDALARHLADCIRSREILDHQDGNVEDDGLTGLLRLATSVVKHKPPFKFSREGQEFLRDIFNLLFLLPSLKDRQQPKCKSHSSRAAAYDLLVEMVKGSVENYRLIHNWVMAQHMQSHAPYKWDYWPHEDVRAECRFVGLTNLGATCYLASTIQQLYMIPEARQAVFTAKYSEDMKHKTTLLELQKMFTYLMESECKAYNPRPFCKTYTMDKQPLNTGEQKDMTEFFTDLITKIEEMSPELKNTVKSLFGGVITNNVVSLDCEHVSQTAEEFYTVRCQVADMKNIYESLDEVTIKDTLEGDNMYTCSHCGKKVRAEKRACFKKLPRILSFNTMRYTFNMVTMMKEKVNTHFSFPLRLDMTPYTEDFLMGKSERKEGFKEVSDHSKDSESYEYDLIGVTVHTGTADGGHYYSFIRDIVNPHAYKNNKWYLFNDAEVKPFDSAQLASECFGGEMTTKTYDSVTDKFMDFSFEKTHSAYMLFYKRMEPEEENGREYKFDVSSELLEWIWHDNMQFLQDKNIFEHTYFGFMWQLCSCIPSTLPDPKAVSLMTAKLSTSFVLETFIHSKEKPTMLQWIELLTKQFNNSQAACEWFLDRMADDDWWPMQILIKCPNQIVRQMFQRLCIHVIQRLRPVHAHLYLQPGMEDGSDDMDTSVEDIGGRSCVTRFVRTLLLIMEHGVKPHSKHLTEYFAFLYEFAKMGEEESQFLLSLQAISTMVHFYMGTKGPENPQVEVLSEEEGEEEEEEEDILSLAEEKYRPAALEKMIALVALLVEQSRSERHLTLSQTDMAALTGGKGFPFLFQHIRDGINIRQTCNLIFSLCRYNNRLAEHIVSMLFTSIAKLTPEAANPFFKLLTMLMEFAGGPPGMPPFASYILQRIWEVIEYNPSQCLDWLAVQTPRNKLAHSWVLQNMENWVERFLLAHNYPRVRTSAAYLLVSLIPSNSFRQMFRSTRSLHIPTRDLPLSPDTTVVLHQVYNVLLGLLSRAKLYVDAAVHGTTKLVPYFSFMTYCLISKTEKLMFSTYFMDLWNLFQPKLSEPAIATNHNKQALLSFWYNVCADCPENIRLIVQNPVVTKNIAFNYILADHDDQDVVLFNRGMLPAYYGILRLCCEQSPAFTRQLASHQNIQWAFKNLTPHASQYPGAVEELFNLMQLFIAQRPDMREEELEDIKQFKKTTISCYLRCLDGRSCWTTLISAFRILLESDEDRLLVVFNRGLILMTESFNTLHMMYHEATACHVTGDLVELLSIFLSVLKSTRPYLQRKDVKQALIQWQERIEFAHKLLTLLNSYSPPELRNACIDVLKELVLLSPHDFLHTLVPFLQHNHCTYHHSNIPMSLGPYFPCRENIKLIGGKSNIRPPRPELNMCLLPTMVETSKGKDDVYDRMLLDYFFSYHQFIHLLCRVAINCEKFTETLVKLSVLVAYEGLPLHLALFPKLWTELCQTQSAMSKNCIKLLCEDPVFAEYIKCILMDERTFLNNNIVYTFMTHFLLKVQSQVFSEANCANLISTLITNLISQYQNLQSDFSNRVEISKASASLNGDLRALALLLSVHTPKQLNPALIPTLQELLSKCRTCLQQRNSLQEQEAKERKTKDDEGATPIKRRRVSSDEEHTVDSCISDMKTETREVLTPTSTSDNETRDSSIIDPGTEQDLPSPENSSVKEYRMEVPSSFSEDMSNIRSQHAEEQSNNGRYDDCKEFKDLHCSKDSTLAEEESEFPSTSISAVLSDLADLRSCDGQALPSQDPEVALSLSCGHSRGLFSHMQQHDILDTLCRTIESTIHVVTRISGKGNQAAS

Cc1ccc(CNC(=O)CCl)nc1C.Cl
inactive: USP34 -0.103 | USP36 0.158 | USP38 0.0543 | USP39 0.0861 | USP4 0.0382

Source: the supplement of paper PMC11732987, “Enantioselective OTUD7B fragment discovery through chemoproteomics screening and high-throughput optimisation” (Communications Chemistry, 2025)
